Experimental data reported in PubChem BioAssay.
For some of these results: Potency and affinity values are given separately. Calls of active or inactive are those of the source.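 The calls were made as follows, unless noted: active = primary screen activator hit with a dose response curve and TRPC4 channel activation at any tested dose; inactive = no activation, no dose response, or not a primary hit.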

Key:
[1] = test system: TRPC4 beta (transient receptor potential cation channel C4), mouse; assay: TRPC4 cation channel opening, retest – cell-based, Fluo4 calcium, HEK293 TRPC4beta/mu-opioid, duplicates, 10 µM, confirmation (AID 2426;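 active = fluorescence ratio normalized to control raised more than 50% in primary screen plus both repeat runs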); details: Fluo4 calcium fluorescence, at 10 µM; hits give high values
[2] = test system: transient receptor potential cation channel C4 beta (TRPC4), mouse; assay: TRPC4 cation channel opening, second retest – cell-based, second round, Fluo4, HEK293 TRPC4beta/mu-opioid, 1 µM, confirmation (AID 2461;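 active = primary screen active and over 50% activation in each of two duplicate runs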); details: Fluo4 calcium fluorescence, at 1 µM; hits give high values
[3] = test system: TRPC4 (transient receptor potential cation channel C4 beta), mouse; assay: potentiation of DAMGO EC20 TRPC4 response – cell-based, second round, Fluo-4, HEK293 TRPC4beta/mu-opioid, 1 µM, confirmation (AID 2554;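 active = primary screen hit whose fluorescence ratio, in both repeats, exceeds the weak agonist control mean by 3 SD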); details: DAMGO EC20, Fluo-4 calcium flux, at 1 µM; hits give high values
[4] = test system: TRPC4 beta (transient receptor potential cation channel C4), mouse; assay: potentiation of DAMGO EC20 TRPC4 response – cell-based, Fluo-4, HEK293 TRPC4beta/mu-opioid, confirmation (AID 2555;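 active = primary screen hit whose calcium fluorescence ratio, in both repeats, exceeds the weak agonist control mean by 3 SD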); details: DAMGO EC20, Fluo-4 calcium flux, at 10 µM; hits give high values
[5] = target: Short transient receptor potential channel 4 (Mus musculus) (UniProt Q9QUQ5); assay: blockers of DAMGO-evoked TRPC4 calcium flux – cell-based, Fluo4, HEK293 TRPC4beta/mu-opioid, confirmation (AID 2636;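 active = calcium signal cut by more than 3 SD below the full-agonist control yet still positive, in both repeats and the earlier primary screen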); details: at 10 µM; hits give high values
[6] = target: Short transient receptor potential channel 4 (Mus musculus) (UniProt Q9QUQ5); assay: blockers of DAMGO-evoked TRPC4 calcium flux – cell-based, second round, Fluo4, HEK293 TRPC4beta/mu-opioid, 1 µM, confirmation (AID 2637;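 active = calcium signal ratio cut to more than 3 SD under the fully stimulated control mean yet still positive, in both repeats and the primary screen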); details: at 1 µM; hits give high values
[7] = target: Short transient receptor potential channel 4 (Mus musculus) (UniProt Q9QUQ5); assay: calcium entry via TRPC4 opening agents – cell-based, HEK293 TRPC4/mu-opioid, Fluo-4 calcium, dose response (AID 434937)
[8] = target: Short transient receptor potential channel 4 (Mus musculus) (UniProt Q9QUQ5); assay: potentiation of DAMGO-evoked TRPC4 calcium signal – cell-based, HEK293 TRPC4/mu-opioid, Fluo-4 calcium, EC20 DAMGO, dose response (AID 434941;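 active = earlier screen potentiator hit that boosts the TRPC4 ion channel at some dose, with a dose response; inactive = no potentiation, no dose response, or not a prior hit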;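 also: calcium entry triggered by an EC20 dose of DAMGO at the co-expressed mu-opioid receptor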)
[9] = target: Short transient receptor potential channel 4 (Mus musculus) (UniProt Q9QUQ5); assay: block of DAMGO-driven TRPC4 calcium entry – cell-based, HEK293 TRPC4/mu-opioid, Fluo-4 calcium, dose response (AID 434942;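 active = primary screen inhibitor hit that blocks the TRPC4 channel at some tested dose, yielding a dose curve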)
[10] = target: Short transient receptor potential channel 6 (Mus musculus) (UniProt Q61143); assay: TRPC6 blockade by TRPC4 inhibitor hits – cell-based, HEK293, membrane potential dye, duplicate, selectivity assay for TRPC4 inhibitor project, confirmation (AID 434948;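 active = active in primary screen and both duplicates, each dropping signal beyond three positive-control SD with fluorescence still positive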); details: HEK293 TRPC6, membrane potential dye fluorescence, at 10 µM, stimulated with maximal-effect acetylcholine; hits give high values
[11] = target: Short transient receptor potential channel 6 (Mus musculus) (UniProt Q61143); assay: TRPC6 opening by TRPC4 activator hits – cell-based, HEK293, membrane potential dye, duplicate, selectivity assay for TRPC4 activator project, confirmation (AID 434950;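 active = membrane potential signal rise above negative control mean plus 3 SD in both duplicates, also active in the earlier TRPC4 screen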); details: HEK293 TRPC6, membrane potential fluorescence, at 10 µM; activation: hits give high values; outcome: activation
[12] = target: Short transient receptor potential channel 6 (Mus musculus) (UniProt Q61143); assay: positive modulators of mouse TRPC6 channel – HEK293 cells, membrane potential dye, duplicate, selectivity assay for TRPC4 potentiator project, confirmation (AID 434952;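 active = compound raising the membrane signal above positive-control mean plus 3 SD in both repeats, and a primary screen hit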); details: HEK293 TRPC6, membrane potential dye fluorescence, at 10 µM, maximal acetylcholine added after compound; hits give high values
[13] = target: Short transient receptor potential channel 4 (Mus musculus) (UniProt Q9QUQ5); assay: calcium flux activators in TRPC4/5HT1a cells, counter-screen for TRPC4 activator project, cell-based, second counter screen, HEK293 TRPC4/5HT1a, Fluo-4 (AID 434977;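 active = calcium signal rise above buffer-control mean plus 5 SD in both duplicates, and also a hit in the primary screen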); details: Fluo-4 calcium flux, at 10 µM; hits give high values
[14] = serotonin-gated TRPC4 signal block – cell-based, second counter screen, HEK293 TRPC4/5HT1a, Fluo-4, counter-screen for TRPC4 inhibitor project, confirmation (AID 434978;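 active = primary screen active whose calcium signal fell more than 3 SD beyond the full-serotonin control mean in both duplicate plates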;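 also: serotonin given first at submaximal then at maximal dose after compound preincubation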); details: Fluo-4 calcium flux, at 10 µM, serotonin added to trigger calcium flux; hits give high values
[15] = test system: TRPC4 (mouse), co-expressed with 5HT1a in HEK293; assay: enhancement of serotonin-evoked TRPC4 response – cell-based, second counter screen, HEK293 TRPC4/5HT1a, Fluo-4, counter-screen for TRPC4 potentiator project, confirmation (AID 434979;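 active = signal rise over 3 SD above mean of control wells given weak agonist, in both repeats and first screen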); details: Fluo-4 calcium flux, at 10 µM, serotonin added at its EC20 dose; hits give high values
[16] = nonspecific calcium rise without TRPC4 – cell-based, HEK293 mu-opioid receptor line, counter-screen for TRPC4 activator project, confirmation (AID 449723;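 active = hit in primary screen, with calcium signal over 5 SD above buffer well mean in both duplicates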;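 also: counter screen cells carry the mu-opioid receptor alone and lack TRPC4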); details: HEK293 mu-opioid cells, Fluo-4 calcium fluorescence, at 10 µM; hits give high values
[17] = nonspecific potentiation of DAMGO calcium response – cell-based, HEK293 mu-opioid receptor line, counter-screen for TRPC4 allosteric potentiator project, confirmation (AID 449724;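 active = calcium signal rise more than 3 SD above the low-dose agonist control mean, in both duplicate plates and the primary screen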); details: HEK293 mu-opioid receptor cells, Fluo-4 calcium flux, at 10 µM, compound added before EC20 DAMGO stimulus; hits give high values

Short transient receptor potential channel 4 (Mus musculus), sequence (Q9QUQ5 whole entry, looked up): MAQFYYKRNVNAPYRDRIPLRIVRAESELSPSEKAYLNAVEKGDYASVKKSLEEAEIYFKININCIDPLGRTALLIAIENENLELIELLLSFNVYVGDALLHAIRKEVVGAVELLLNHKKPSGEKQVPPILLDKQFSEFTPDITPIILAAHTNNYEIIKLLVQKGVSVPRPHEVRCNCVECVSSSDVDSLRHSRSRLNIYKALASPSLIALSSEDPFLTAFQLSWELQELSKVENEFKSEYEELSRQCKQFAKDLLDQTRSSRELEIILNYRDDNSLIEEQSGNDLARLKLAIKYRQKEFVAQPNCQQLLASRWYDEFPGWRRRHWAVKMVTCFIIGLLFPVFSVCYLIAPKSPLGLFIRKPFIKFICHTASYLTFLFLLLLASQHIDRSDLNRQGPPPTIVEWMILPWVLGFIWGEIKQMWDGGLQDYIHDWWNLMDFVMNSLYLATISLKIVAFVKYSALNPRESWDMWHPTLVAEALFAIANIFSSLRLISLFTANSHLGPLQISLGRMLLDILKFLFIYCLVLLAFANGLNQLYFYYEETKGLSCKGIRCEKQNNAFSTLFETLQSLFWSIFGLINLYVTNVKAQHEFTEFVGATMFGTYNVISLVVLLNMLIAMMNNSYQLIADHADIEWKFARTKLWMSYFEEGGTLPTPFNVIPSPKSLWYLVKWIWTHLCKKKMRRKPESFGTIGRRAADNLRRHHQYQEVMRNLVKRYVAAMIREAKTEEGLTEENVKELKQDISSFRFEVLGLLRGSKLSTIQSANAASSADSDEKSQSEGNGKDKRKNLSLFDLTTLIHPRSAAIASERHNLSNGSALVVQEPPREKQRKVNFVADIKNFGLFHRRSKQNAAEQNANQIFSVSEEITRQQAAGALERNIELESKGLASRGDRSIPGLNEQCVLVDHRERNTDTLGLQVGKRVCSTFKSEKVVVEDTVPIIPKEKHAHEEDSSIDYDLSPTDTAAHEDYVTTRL
Short transient receptor potential channel 6 (Mus musculus), sequence (Q61143 whole entry, looked up): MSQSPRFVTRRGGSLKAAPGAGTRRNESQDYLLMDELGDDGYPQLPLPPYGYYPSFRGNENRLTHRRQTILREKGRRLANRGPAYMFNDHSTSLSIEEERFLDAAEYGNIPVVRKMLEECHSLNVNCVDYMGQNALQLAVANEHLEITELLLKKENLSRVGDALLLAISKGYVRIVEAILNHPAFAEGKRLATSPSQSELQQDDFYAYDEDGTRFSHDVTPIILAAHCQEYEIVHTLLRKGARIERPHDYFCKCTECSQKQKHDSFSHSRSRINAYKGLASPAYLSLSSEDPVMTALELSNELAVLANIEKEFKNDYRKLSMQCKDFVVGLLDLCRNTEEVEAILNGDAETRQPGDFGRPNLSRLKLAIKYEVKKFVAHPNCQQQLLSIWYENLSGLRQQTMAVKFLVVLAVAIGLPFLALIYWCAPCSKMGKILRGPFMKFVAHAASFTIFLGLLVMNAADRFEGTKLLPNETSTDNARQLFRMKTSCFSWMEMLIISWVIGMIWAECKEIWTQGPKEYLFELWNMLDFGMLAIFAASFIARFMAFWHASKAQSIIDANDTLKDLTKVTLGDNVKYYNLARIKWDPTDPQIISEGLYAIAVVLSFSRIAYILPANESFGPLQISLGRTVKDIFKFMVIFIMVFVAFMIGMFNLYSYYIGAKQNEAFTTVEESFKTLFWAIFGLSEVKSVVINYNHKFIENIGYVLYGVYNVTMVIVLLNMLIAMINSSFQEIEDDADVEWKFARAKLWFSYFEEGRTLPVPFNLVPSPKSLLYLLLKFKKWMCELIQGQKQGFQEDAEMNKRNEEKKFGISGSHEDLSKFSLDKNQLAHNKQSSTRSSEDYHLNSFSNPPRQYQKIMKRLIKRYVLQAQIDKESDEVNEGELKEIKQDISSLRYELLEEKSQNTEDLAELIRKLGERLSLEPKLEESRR

CC1=C(C(=O)NCCN2CCN(C)CC2)C2(CCC(C)CC2)OC1=O (stereo not drawn)
inactive: outcome [1] | outcome [2] | outcome [3] | outcome [4] | outcome [5] | outcome [6] | outcome [7] | outcome [8] | outcome [9] | outcome [10] | outcome [11] | outcome [12] | outcome [13] | outcome [14] | outcome [15] | outcome [16] | outcome [17]

CSCC(C)N1CCC(CO)(CCCc2ccccc2)CC1 (stereo not drawn)
inactive: outcome [1] | outcome [2] | outcome [3] | outcome [4] | outcome [5] | outcome [6] | outcome [7] | outcome [8] | outcome [9] | outcome [10] | outcome [11] | outcome [12] | outcome [13] | outcome [14] | outcome [15] | outcome [16] | outcome [17]

CCOC(=O)c1cnc(-n2nc(C)cc2C)nc1NC1CCCCC1
inactive: outcome [1] | outcome [2] | outcome [3] | outcome [4] | outcome [5] | outcome [6] | outcome [7] | outcome [8] | outcome [9] | outcome [10] | outcome [11] | outcome [12] | outcome [13] | outcome [14] | outcome [16] | outcome [17]
active: potentiation [15] 26.3%

Fc1ccc(Nc2ncnc3sc4c(c23)CCC4)cc1
inactive: outcome [1] | outcome [2] | outcome [4] | outcome [5] | outcome [6] | outcome [7] | outcome [8] | outcome [9] | outcome [10] | outcome [11] | outcome [12] | outcome [13] | outcome [14] | outcome [16] | outcome [17]
active: potentiation [3] 22% | potentiation [15] 50%

CCCn1c(NCc2cc(OC)ccc2OC)nc2ccccc21
inactive: outcome [1] | outcome [2] | outcome [3] | outcome [4] | outcome [5] | outcome [6] | outcome [7] | outcome [8] | outcome [9] | outcome [10] | outcome [11] | outcome [12] | outcome [13] | outcome [14] | outcome [15] | outcome [16] | outcome [17]

O=C(OCC(=O)N1CCOCC1)c1cccc(S(=O)(=O)N2CCCc3ccccc32)c1
inactive: outcome [1] | outcome [2] | outcome [3] | outcome [4] | outcome [5] | outcome [6] | outcome [7] | outcome [8] | outcome [9] | outcome [10] | outcome [11] | outcome [12] | outcome [13] | outcome [14] | outcome [16] | outcome [17]
active: potentiation [15] 10.2%

COc1ccc(/C=N/NC(=O)c2ccc(F)cc2)cc1CN1CCc2cc(OC)c(OC)cc2C1C (stereo not drawn)
active: inhibition [5] 86%
inactive: outcome [1] | outcome [2] | outcome [3] | outcome [4] | outcome [6] | outcome [7] | outcome [8] | outcome [9] | outcome [10] | outcome [11] | outcome [12] | outcome [13] | outcome [14] | outcome [15] | outcome [16] | outcome [17]

CN(Cc1ccccc1)Cc1nc2c(c(=O)n(C)c(=O)n2C)n1CCCc1ccccc1
active: potentiation [15] 8.51%
inactive: outcome [1] | outcome [2] | outcome [3] | outcome [4] | outcome [5] | outcome [6] | outcome [7] | outcome [8] | outcome [9] | outcome [10] | outcome [11] | outcome [12] | outcome [13] | outcome [14] | outcome [16] | outcome [17]

CC(C)(C)NCc1cc(Cl)ccc1OCc1cccs1
inactive: outcome [1] | outcome [2] | outcome [3] | outcome [4] | outcome [5] | outcome [6] | outcome [7] | outcome [8] | outcome [9] | outcome [10] | outcome [11] | outcome [12] | outcome [13] | outcome [14] | outcome [15] | outcome [16] | outcome [17]

O=C(N/N=C/c1cc2c(cc1Br)OCO2)c1cc2ccccc2o1
active: inhibition [5] 93%
inactive: outcome [1] | outcome [2] | outcome [3] | outcome [4] | outcome [6] | outcome [7] | outcome [8] | outcome [9] | outcome [10] | outcome [11] | outcome [12] | outcome [13] | outcome [14] | outcome [15] | outcome [16] | outcome [17]

Cc1cccc(C)c1OCC(=O)N1CC2(C)CC1CC(C)(C)C2 (stereo not drawn)
inactive: outcome [1] | outcome [2] | outcome [3] | outcome [4] | outcome [5] | outcome [6] | outcome [7] | outcome [8] | outcome [9] | outcome [10] | outcome [11] | outcome [12] | outcome [13] | outcome [14] | outcome [15] | outcome [16] | outcome [17]

c1ccc(C(c2nnnn2C2CCCC2)N2CCN(c3ccccc3)CC2)cc1 (stereo not drawn)
inactive: outcome [1] | outcome [2] | outcome [3] | outcome [4] | outcome [5] | outcome [6] | outcome [7] | outcome [8] | outcome [9] | outcome [10] | outcome [11] | outcome [12] | outcome [13] | outcome [14] | outcome [15] | outcome [16] | outcome [17]

CSCC[C@H](NC(=O)N1CCn2c1nc1ccccc12)C(=O)NCc1ccc(F)cc1
inactive: outcome [1] | outcome [2] | outcome [3] | outcome [5] | outcome [6] | outcome [7] | outcome [8] | outcome [9] | outcome [10] | outcome [11] | outcome [12] | outcome [13] | outcome [14] | outcome [15] | outcome [16] | outcome [17]
active: potentiation [4] 27%

CN(Cc1ccccc1)C(=O)c1oc(=O)c2ccccc2c1-c1ccccc1
active: potentiation [15] 9.58%
inactive: outcome [1] | outcome [2] | outcome [3] | outcome [4] | outcome [5] | outcome [6] | outcome [7] | outcome [8] | outcome [9] | outcome [10] | outcome [11] | outcome [12] | outcome [13] | outcome [14] | outcome [16] | outcome [17]
